Bioassay records: PubChem BioAssay, Broad Institute
NSD2 inh: inhibitors of human NSD2, primary screen, biochemical, plate reader, single point. Histone-lysine N-methyltransferase NSD2 (Homo sapiens), O96028. 0.07% of 44,000 active. NSD2-SET H3K36me1 DELFIA fluorescence. AID 624260, 2012. inhibition, % at 12.5 µM; in the data active = inhibition above about 54%, passing the limit was not always enough;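 also: inhibitors reduce the monomethyl H3K36 fluorescence signal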
Starred values were filed as active, the others as inactive. The full list was thinned out, with hits kept by preference.

SMILES	NSD2 inh
C[C@H]1CCCCO[C@@H](CN(C)CC2CCCCC2)[C@@H](C)CN([C@@H](C)CO)C(=O)c2cc(NC(=O)Nc3ccc(F)cc3)ccc2O1	13.1
COc1ccc(NC(=O)Nc2cccc3c2O[C@H](CN(C)C(=O)NC(C)C)[C@H](C)CN([C@H](C)CO)C3=O)cc1	4.8
O=C1C(Cl)=C(NCCN2CCOCC2)C(=O)c2ncccc21	90.2*
COc1cc([C@H]2OC[C@H]3[C@@H]2CO[C@H]3c2ccc(OC)c(OC)c2)ccc1O	-0.8
CC(=O)CCC1C2C(O)C(C(C)C)C(OC(=O)/C=C/c3ccccc3)CC12C (stereo unspecified)	-11.4
Cc1noc(C)c1NC(=O)Nc1ccc2c(c1)CC(=O)N([C@@H](C)CO)C[C@H](C)[C@H](CN(C)C(=O)NC1CCCCC1)O2	-2.4
C[C@H](CO)N1C[C@H](C)[C@H](CN(C)C(=O)Nc2ccc3c(c2)OCO3)OCc2ccccc2-c2c(n(C)c3ccccc23)C1=O	16.4
C[C@H]1CN([C@@H](C)CO)C(=O)c2cc(NC(=O)CCCCCC(=O)Nc3ccccc3N)ccc2O[C@H]1CN(C)CC1CCCCC1	-0.8
CNC[C@H]1Oc2ccc(NC(=O)NC(C)C)cc2C(=O)N([C@H](C)CO)C[C@H]1C	0.2
COc1cc([C@H]2OC[C@H]3[C@@H]2CO[C@@H]3c2ccc(O)c(OC)c2)ccc1O	10.6
COc1ccc(S(=O)(=O)N(C)C[C@H]2Oc3ccc(NS(=O)(=O)c4cccs4)cc3CC(=O)N([C@H](C)CO)C[C@@H]2C)cc1	4.5
COCC#Cc1ccc2c(c1)O[C@H](CN(C)C(=O)c1ccccc1)[C@H](C)CN([C@@H](C)CO)S2(=O)=O	-3.4
CNC[C@@H]1Oc2ncc(/C=C/c3ccccc3)cc2C(=O)N([C@@H](C)CO)C[C@@H]1C	8.1
CC(C)=CCc1c(O[C@@H]2O[C@H](CO)[C@@H](O)[C@H](O)[C@H]2O)cc(O)c2c1O[C@H](c1ccc(O)cc1)CC2=O	70.5*
CC1=CC(=O)CC2C1(C)CCC(C)C2(C)CCC(C)CC(=O)O (stereo unspecified)	8.0
O=C(CCc1ccc(O)cc1)c1ccc(O[C@@H]2O[C@H](CO)[C@H](O)[C@H](O)[C@H]2O)cc1O	14.6
C[C@H](CO)N1C[C@H](C)[C@@H](CN(C)Cc2ccc(C(=O)Nc3ccccc3N)cc2)Oc2ccc(NC(=O)Cn3cnnn3)cc2CC1=O	1.7
C[C@H]1CN([C@@H](C)CO)C(=O)Cc2cc(NS(C)(=O)=O)ccc2O[C@@H]1CN(C)CC1CCCCC1	1.5
c1ccc2c(c1)CCCc1cc(NCCN3CCOCC3)nnc1-2	3.1
C[C@@H]1O[C@@H](Oc2ccc(C3Oc4cc(O)cc(O)c4C(=O)C3O)cc2O)[C@H](O)[C@H](O)[C@H]1O (stereo partly specified)	33.2
O=c1c(O[C@@H]2O[C@H](CO)[C@H](O)[C@H](O)[C@H]2O)c(-c2ccc(O)cc2)oc2cc(O)cc(O)c12	-0.3
COc1c(-c2ccc(O)cc2)oc2cc(O)cc(O)c2c1=O	-1.7
CCCN(C)C[C@H]1Oc2cc(C#Cc3ccccc3)ccc2S(=O)(=O)N([C@H](C)CO)C[C@@H]1C	-0.9
CC1=CC(=O)OC1(O)CCC(C)CC(=O)O (stereo unspecified)	74.8*
O=C(NO)c1cccc(C(=O)N/N=C/c2cccc(O)c2O)c1	16.2
SMILES	NSD2 inh
C[C@@H]1CN([C@@H](C)CO)C(=O)c2cc(C#Cc3ccc(F)cc3)cnc2O[C@H]1CN(C)C(=O)c1ccccc1F	6.9
O=C(C[C@H]1C=C[C@H](NS(=O)(=O)c2cccc(F)c2)[C@@H](CO)O1)N1CCCCC1	0.8
O=C(C[C@@H]1C[C@H]2c3cc(NC(=O)Nc4ccc(C(F)(F)F)cc4)ccc3O[C@H]2[C@H](CO)O1)NCc1cccnc1	-10.9
COCC(=O)N(C)C[C@H]1Oc2ncc(/C=C/c3ccccc3)cc2C(=O)N([C@@H](C)CO)C[C@@H]1C	-0.9
Cc1cc(-c2ccc(N=Nc3cc(S(=O)(=O)O)c4ccccc4c3N)c(C)c2)ccc1N=Nc1cc(S(=O)(=O)O)c2ccccc2c1N	91.6*
O=C(NO)c1cccc(C(=O)N/N=C/c2ccc(O)c(O)c2O)c1	63.0*
O=c1c(O[C@@H]2OC[C@H](O)[C@H](O)[C@H]2O)c(-c2ccc(O)cc2)oc2cc(O)cc(O)c12	72.0*
